The values that follow come from PubChem BioAssay (Tox21).

Unmarked numbers belong to inactive results. Results filed as inconclusive are left out. Activity calls are given as the source filed them. Unless noted, the call rests on the fitted dose curve.

Assay [1] in a line: Nuclear factor erythroid 2-related factor 2/antioxidant responsive element (Nrf2/ARE) small molecule agonists: qHTS cell viability counter screen in human keratinocytes (AID 1919968; active means well fitted curve in the direction sought with a large enough effect in the repeat runs; an effect the other way counts as inactive or inconclusive; further: nearly all actives have a fitted effect of over 55% in size). The essentials: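 In human HaCaT keratinocytes stably expressing an ARE-driven luciferase, compound exposure lasted 23 h at 37 C under 5% CO2. Viable cells are quantified with a protease-based fluorogenic reagent (CellTiter-Fluor) read 1 h after addition.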
(In general: Quantitative high-throughput screening tests each substance at several concentrations.)

Assay [2] can be described thus: Nuclear factor erythroid 2-related factor 2/antioxidant responsive element (Nrf2/ARE) small molecule agonists: luciferase reporter gene qHTS assay in human keratinocytes (AID 1919969). Further: nearly all actives have a fitted effect of over 35% in size. Further: potency means the concentration at half of the fitted maximal effect. In general terms: Reporter assays use an easily measured gene product as a stand-in for the process of interest.
For assay [3], the target named is KiSS-1 receptor (Homo sapiens) (UniProt Q969F8). Kind of assay: Human kisspeptin (KISS1R) small molecule agonists, calcium flux assay in KISS1R-HEK293 cells (AID 1920064; active means well fitted curve in the direction sought with a large enough effect in the repeat runs; an effect the other way counts as inactive or inconclusive). In a few lines: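 Concentration-response testing used 15 concentrations in triplicate on human KISS1R-expressing HEK293 cells. Calcium-dependent fluorescence (Ex/Em 480/540) was followed kinetically for 3 min after compound transfer.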
Sequence of KiSS-1 receptor (Homo sapiens) (Q969F8 whole entry, looked up): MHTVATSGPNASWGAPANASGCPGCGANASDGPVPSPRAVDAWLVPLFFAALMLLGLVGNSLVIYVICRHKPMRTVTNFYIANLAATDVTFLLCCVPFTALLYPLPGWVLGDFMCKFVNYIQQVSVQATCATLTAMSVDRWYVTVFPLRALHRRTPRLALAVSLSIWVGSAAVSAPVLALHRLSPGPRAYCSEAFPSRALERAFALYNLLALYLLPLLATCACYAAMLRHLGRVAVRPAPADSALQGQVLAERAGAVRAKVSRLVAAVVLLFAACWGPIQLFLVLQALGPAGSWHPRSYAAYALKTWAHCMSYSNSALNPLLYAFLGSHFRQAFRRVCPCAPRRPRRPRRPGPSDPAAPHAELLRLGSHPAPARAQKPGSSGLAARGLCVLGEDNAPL
A general note: A change in cytosolic calcium serves as a functional read-out for many receptors and channels.

Assay [4] can be described thus: G protein-coupled receptor (GPCR) small molecule agonists, calcium flux assay: HEK293 wild type cell line counter screen (AID 1920065). The essentials:
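Fluorescence intensity signals activation. After overnight (18 h) culture and a 1 h calcium dye load at 37 C, compounds are added by pin tool and the plate read at 480/540 nm for 3 min in 1 s steps.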

The nature of assay [5]: p53 small molecule agonists, cell-based qHTS assay with human liver microsomes (AID 1963577).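 Further: p53 response element beta-lactamase reporter cells with liver microsomes plus NADPH.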 The essentials: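 16 h, 37 C exposure of p53RE-bla cells to compounds with human liver microsomes and NADPH (0.5 mg/mL final each); detection via LiveBLAzer mixture, 2 h dark at room temperature.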
Assay [6] can be described thus: p53 small molecule agonists, cell-based qHTS assay with rat liver microsomes (AID 1963578). In a few lines: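 With rat liver microsomes and NADPH present (0.5 mg/mL final each), p53RE-bla cells are treated with compound for 16 h at 37 C. LiveBLAzer detection mixture is then applied for 2 h at room temperature in the dark.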
A short description of assay [7]: p53 small molecule agonists, cell-based qHTS assay with human liver microsomes: qHTS cell viability counter screen (AID 1963579). Further: nearly all actives have a fitted effect of over 45% in size. The essentials: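 In this multiplexed counter screen, the reporter plates were subsequently treated with CellTiter-Glo so that cell viability, reflected by luminescence, could be recorded for p53RE-bla cells dosed 16 h with compounds under microsomal activation (HLM and NADPH).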

The nature of assay [8]: p53 small molecule agonists, cell-based qHTS assay with rat liver microsomes: qHTS cell viability counter screen (AID 1963580). Further: nearly all actives have a fitted effect of over 45% in size. The essentials: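 Counter screen for cytotoxicity under metabolic activation: rat liver microsomes and NADPH, 0.5 mg/mL final each, added with compounds to p53RE-bla HCT-116 cells; 16 h at 37 C, then ATP luminescence read.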
Assay [9] in a line: p53 small molecule agonists, cell-based qHTS assay: qHTS cell viability counter screen (AID 1963581). Further: nearly all actives have a fitted effect of over 45% in size. In a few lines: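 Luminescence from CellTiter-Glo, reflecting ATP content, serves as the cytotoxicity measure; it is taken after the 2 h reporter substrate step in HCT-116 p53RE-bla cells dosed for 16 h at 37 C.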
Assay [10] in a line: p53 small molecule agonists, cell-based qHTS assay (AID 1963582; active means well fitted activation curve with a large enough effect in the signal ratio in the repeat runs, not every such curve was filed as active; the % refers to the signal ratio). In a few lines:
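After plating, p53RE-bla cells sat 5 h in the incubator; compounds or DMSO vehicle were pinned in; a 16 h incubation at 37 C followed; FRET substrate was added and, 2 h later at RT, fluorescence was measured.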

A short description of assay [11]: cAMP Responsive Elements (CRE) small molecule agonists, cell-based qHTS assay (AID 1963590). The essentials:
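Compound exposure lasted 3 h at 37 C/5% CO2 in CRE-bla HEK 293T cells grown in assay medium with 10% dialyzed FBS and 25 mM HEPES. Reporter signal came from LiveBLAzer B/G FRET substrate, 2 h, room temperature.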

The nature of assay [12]: cAMP Responsive Elements (CRE) small molecule antagonists, cell-based qHTS assay (AID 1963591; active means well fitted inhibition curve with a large enough effect in the signal ratio in the repeat runs, not every such curve was filed as active; the % refers to the signal ratio). The essentials:
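Stimulation used NKH477 at a final 0.25 uM for 3 h in compound-treated CRE-bla HEK293T cells, seeded 18 h beforehand. Reporter activity was measured with LiveBLAzer B/G FRET substrate after 2 h at room temperature.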

Assay [13] concerns the target Beta-2 adrenergic receptor (Homo sapiens) (UniProt P07550). Kind of assay: Adrenergic beta2 receptor (ADRB2) small molecule antagonists, cell-based qHTS assay (AID 1963592). Further: series mostly up to about 92 µM; nearly all actives have a fitted effect of over 50% in size. In a few lines:
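Assay format: CHO-ADRB2 cells, 18-20hr seeding at 37C/5% CO2, then compound plus 1nM isoproterenol agonist mix for 0.5hr RT. Homogeneous time-resolved fluorescence cAMP detection after 1hr, expressed as 665/615 nm ratio.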

Assay [14] has the same target. Kind of assay: Adrenergic beta2 receptor (ADRB2) small molecule agonists, cell-based qHTS assay (AID 1963593).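 Further: CHO cells stably overexpressing human ADRB2.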 In a few lines: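 CHO cells stably over-expressing ADRB2 were plated overnight at 37C, then dosed with compounds plus a stimulation mix containing 100uM IBMX and 25uM Ro-20-1724 for 0.5hr at room temperature. cAMP was measured by HTRF competition, 1hr.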

In assay [15] the target is 5-hydroxytryptamine receptor 2A (Homo sapiens) (UniProt P28223). Kind of assay: 5-hydroxytryptamine receptor 2A (HTR2A) small molecule antagonists, cell-based qHTS assay (AID 1963586). Further: nearly all actives have a fitted effect of over 45% in size. The essentials:
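CHO cells stably expressing human HTR2A were plated for 18 h at 37 C, then loaded with calcium dye for 1 h. Compounds were preincubated 5 min at room temperature before DOI (4 nM solution) was added. Kinetic fluorescence was read for 3 min.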

The target in assay [16] is Muscarinic acetylcholine receptor M1 (Homo sapiens) (UniProt P11229). Kind of assay: Cholinergic receptor muscarinic 1 (CHRM1) small molecule antagonists, cell-based qHTS assay (AID 1963588). Further: nearly all actives have a fitted effect of over 40% in size. In a few lines:
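Compounds were tested at 15 concentrations in three independent runs. Dye-loaded CHRM1-CHO cells were exposed 5 min at room temperature before stimulation by acetylcholine added at 50nM. Intracellular calcium was read kinetically on FDSS for 3 min.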

For assay [17] the target is unchanged. Kind of assay: Cholinergic receptor muscarinic 1 (CHRM1) small molecule agonists, cell-based qHTS assay (AID 1963589). Further: nearly all actives have a fitted effect of over 35% in size. In a few lines:
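Fluorescent calcium dye reports M1 activation in stably transfected CHO cells. Compounds, 15 concentrations, added after 1 h dye loading at 37 C; kinetic reading at 1 sec intervals.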

The target of assay [18] is D(2) dopamine receptor (Homo sapiens) (UniProt P14416). Kind of assay: Dopamine D2 receptor (DRD2) small molecule agonists, cell-based qHTS assay (AID 1963594). Further: nearly all actives have a fitted effect of over 35% in size. In a few lines: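 HEK293 cells stably expressing DRD2 were cultured 24 h at 37 C, then given Ro20-1724 (0.1 mM final) and compounds for 10 min at room temperature. NKH477 (200nM) was then added for 30 min. cAMP was read by HTRF.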
Sequence of D(2) dopamine receptor (Homo sapiens) (P14416 whole entry, looked up): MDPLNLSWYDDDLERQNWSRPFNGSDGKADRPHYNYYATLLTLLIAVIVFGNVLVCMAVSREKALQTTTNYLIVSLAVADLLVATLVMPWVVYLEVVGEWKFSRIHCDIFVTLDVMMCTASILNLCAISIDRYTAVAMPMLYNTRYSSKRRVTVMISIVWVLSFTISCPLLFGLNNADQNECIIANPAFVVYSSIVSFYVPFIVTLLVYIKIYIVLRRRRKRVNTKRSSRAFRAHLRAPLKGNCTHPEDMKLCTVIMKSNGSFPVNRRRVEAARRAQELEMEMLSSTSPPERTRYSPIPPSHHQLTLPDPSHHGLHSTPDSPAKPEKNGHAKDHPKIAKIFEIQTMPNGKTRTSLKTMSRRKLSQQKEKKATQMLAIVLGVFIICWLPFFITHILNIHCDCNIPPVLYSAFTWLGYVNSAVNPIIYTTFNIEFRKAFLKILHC

Assay [19] shares this target. Kind of assay: Dopamine D2 receptor (DRD2) small molecule antagonists, cell-based qHTS assay (AID 1963595; active means well fitted inhibition curve with a large enough effect in the signal ratio in the repeat runs, with a control signal flat; the % refers to the signal ratio). The essentials: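 Antagonist mode in DRD2-HEK293 cells: after compound addition with 0.1 mM Ro20-1724, cells received quinpirole (12 nM) and NKH477 (200 nM) for 30 min at room temperature; HTRF cAMP read after 1 h detection.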
Assay [20] concerns the target 5-hydroxytryptamine receptor 2A (Homo sapiens) (UniProt P28223). Kind of assay: 5-hydroxytryptamine receptor 2A (HTR2A) small molecule agonists, cell-based qHTS assay (AID 1963587). Further: nearly all actives have a fitted effect of over 30% in size. The essentials:
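HTR2A-CHO cells, plated 18 h at 37 C/5% CO2, dye-loaded 1 h at 37 C; compounds in DMSO added by pin tool (agonist mode). Intracellular calcium flux read as kinetic fluorescence on FDSS over 2 min at 1 s intervals.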

Sequence of 5-hydroxytryptamine receptor 2A (Homo sapiens) (P28223 whole entry, looked up): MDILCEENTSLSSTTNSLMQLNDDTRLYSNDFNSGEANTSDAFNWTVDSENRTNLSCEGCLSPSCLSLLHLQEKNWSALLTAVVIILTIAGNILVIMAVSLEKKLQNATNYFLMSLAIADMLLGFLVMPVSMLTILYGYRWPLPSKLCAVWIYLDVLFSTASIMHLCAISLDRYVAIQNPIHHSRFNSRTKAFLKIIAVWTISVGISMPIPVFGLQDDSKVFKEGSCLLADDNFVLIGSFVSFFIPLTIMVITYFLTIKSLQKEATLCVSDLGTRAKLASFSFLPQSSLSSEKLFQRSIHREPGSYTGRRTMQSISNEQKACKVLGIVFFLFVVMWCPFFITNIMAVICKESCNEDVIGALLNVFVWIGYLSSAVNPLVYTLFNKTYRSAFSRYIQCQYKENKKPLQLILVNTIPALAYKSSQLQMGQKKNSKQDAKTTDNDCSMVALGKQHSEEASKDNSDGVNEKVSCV
Sequence of Beta-2 adrenergic receptor (Homo sapiens) (P07550 whole entry, looked up): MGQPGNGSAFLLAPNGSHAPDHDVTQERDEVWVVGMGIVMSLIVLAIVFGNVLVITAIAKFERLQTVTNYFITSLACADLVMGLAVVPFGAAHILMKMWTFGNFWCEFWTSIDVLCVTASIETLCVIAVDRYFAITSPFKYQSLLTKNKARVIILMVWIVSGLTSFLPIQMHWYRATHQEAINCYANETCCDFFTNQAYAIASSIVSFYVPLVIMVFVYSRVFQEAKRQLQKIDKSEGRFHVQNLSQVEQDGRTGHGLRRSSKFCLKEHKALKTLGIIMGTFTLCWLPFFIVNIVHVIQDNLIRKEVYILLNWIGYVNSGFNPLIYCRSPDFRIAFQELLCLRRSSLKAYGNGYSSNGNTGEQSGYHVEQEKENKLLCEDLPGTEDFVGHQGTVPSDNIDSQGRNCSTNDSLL
Sequence of Muscarinic acetylcholine receptor M1 (Homo sapiens) (P11229 whole entry, looked up): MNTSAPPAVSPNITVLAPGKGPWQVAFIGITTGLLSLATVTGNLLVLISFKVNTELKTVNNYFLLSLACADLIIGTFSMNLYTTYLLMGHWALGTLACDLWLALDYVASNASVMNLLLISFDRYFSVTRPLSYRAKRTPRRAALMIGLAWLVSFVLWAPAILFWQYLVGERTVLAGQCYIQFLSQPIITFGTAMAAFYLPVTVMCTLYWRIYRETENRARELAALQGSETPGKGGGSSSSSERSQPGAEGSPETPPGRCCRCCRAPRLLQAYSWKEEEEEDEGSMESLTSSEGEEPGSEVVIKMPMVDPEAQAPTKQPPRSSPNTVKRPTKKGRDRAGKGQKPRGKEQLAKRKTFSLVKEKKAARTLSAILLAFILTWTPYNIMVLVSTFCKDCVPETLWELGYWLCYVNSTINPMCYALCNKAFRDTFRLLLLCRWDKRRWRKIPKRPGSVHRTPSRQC

Turning to `CCN1CCC[C@H]1CNC(=O)c1cc(S(N)(=O)=O)ccc1OC`, the Potency result in [1], in assay [2], in assay [5], in assay [6], in assay [7] and in assay [8] was “inactive” throughout. For the same molecule, the Potency result in [9], in assay [10], in assay [11], in assay [12], in assay [13] and in assay [14] was “inactive” each time. For the same molecule, the outcome in [3] and in [4] was inactive.
For the molecule `CCCCCCCCCC(=O)N(C)C`, the Potency entry in assay [1], in [5], in assay [6], in assay [7], in [8] and in assay [9] was “inactive” throughout. The Potency entry in assay [10], in assay [15], in assay [16], in assay [17], in assay [11] and in assay [12] was “inactive” throughout. Further, the Potency result in assay [13], in [18] and in assay [19] was “inactive” throughout. For the same molecule, in assay [2], the Potency was 43.9 µM (active). In addition, the outcome in [3] and in [4] was inactive.
For the molecule `Cc1cc2c(cc1S(N)(=O)=O)S(=O)(=O)CCC2`, the Potency entry in assay [1], in [2], in assay [5], in [6], in assay [7] and in [8] was “inactive” throughout. Further, the Potency result in assay [9], in assay [10], in assay [20], in assay [16], in assay [17] and in assay [11] was “inactive” in each case. Moreover, the Potency entry in [12], in assay [13], in [18] and in [19] was “inactive” throughout. Moreover, the outcome in assay [3] and in [4] was inactive.
Take `C[Si]1(C)O[Si](C)(C)O[Si](C)(C)O1`: the Potency entry in assay [1], in assay [2], in assay [5], in assay [6], in [7] and in assay [8] was “inactive” each time. Also, the Potency entry in [9], in assay [10], in assay [20], in assay [16], in [17] and in [11] was “inactive” each time. Moreover, the Potency result in assay [12], in assay [18] and in assay [19] was “inactive” in each case. The outcome in assay [3] and in [4] was inactive.
In the case of `CC(C)(C)NCCNC(C)(C)C`, the Potency entry in assay [1], in [2], in [5], in assay [6], in assay [7] and in assay [8] was “inactive” in each case. Moreover, the Potency result in assay [9], in assay [10], in assay [15], in assay [20], in assay [16] and in [17] was “inactive” each time. The Potency entry in assay [11], in [12], in assay [13], in [18] and in [19] was “inactive” in each case. Moreover, the result in assay [3] and in assay [4] was inactive.
As for `O=C(O)CCSCCC(=O)O`, the Potency entry in assay [1], in [2], in [5], in assay [6], in assay [7] and in assay [8] was “inactive” throughout. The Potency result in [9], in assay [10], in assay [15], in [20], in assay [17] and in assay [11] was “inactive” throughout. Also, the Potency result in assay [12], in [14], in [18] and in assay [19] was “inactive” each time. In addition, the outcome in assay [3] and in assay [4] was inactive.
With `CN(C)CCn1nnnc1SCC1=C(C(=O)O)N2C(=O)[C@@H](NC(=O)Cc3csc(N)n3)[C@H]2SC1`, the Potency entry in [1], in assay [2], in [5], in assay [6], in assay [7] and in [8] was “inactive” throughout. For the same molecule, the Potency entry in assay [9], in [10], in assay [15], in [20], in assay [17] and in assay [11] was “inactive” each time. Besides, the Potency result in [12], in assay [13] and in [18] was “inactive” each time. For the same molecule, the result in [3] and in [4] was inactive.
